Experimental data: article PMC5540273 (PLoS ONE, 2017)
pKd: −log10 of the molar value.

Legend:
[1] = test system: TYK2(JH1domain-catalytic)
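Further: kd values determined as follow-up on hits from a single-replicate KINOMEscan panel screen.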

Structure (SMILES): N#Cc1ccc(-c2cc(-c3c[nH]nc3-c3ccccn3)ccn2)cc1 [GW693028]
- pKd (TGFBR2): 6.24

Structure (SMILES): c1ccc(-c2cc(-c3c[nH]nc3-c3ccccn3)ccn2)cc1 [GW576604]
- pKd (TNNI3K): < 5.00

Structure (SMILES): CCn1cnc2c(N)ncnc21 [GW345098]
- pKd (TRPM6): 6.62

Structure (SMILES): O=C(NCCNc1ccnc(Nc2ccc(F)cc2)n1)c1cc2ccccc2s1 [GSK1379874]
- pKd (TXK): < 5.00

Structure (SMILES): CN(C1=C(c2ccccc2)C(=O)NC1=O)c1ccccc1 [SB-334860]
- pKd (TXK): < 5.00

Structure (SMILES): Cc1ccc(NC(=O)c2ccnc(N3CCN(C)CC3)c2)cc1-c1ccc(C(=O)NCC2CC2)cc1 [GW775604]
- pKd [1]: < 5.00
- pKd (ULK2): < 5.00

Structure (SMILES): NS(=O)(=O)c1cccc(-c2ccc3nccc(-c4cccc(S(N)(=O)=O)c4)c3c2)c1 [GW867253]
- pKd (ULK2): < 5.00

Structure (SMILES): O=C1NC(=O)C(N2CCc3ccccc32)=C1c1cccc(Cl)c1 [SB-408010]
- pKd (WNK4): < 5.00
